L3MBTL1 block: inhibitors of human L3MBTL1; actives 0.66% (n = 230,000); Potency, µM (series often up to 57.1 µM), inactives show at the highest dose activity, negative = inhibition, most hits filed as inhibitors; AlphaScreen L3MBTL1–H3K9me1 peptide binding; AID 485360; Q9Y468; note: % is set by controls: 0 for no effect and ±100 for the full control effect; nearly all actives have a fitted effect of over 60% in size
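AlphaScreen assay: L3MBTL1 (50 nM final) was preincubated 30 min at room temperature with biotinylated H3(1-15)K9me1 peptide (75 nM final), then 30 min with library compounds; streptavidin donor and nickel chelate acceptor beads (10 ug/mL final) added, 30 min dark.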
G9a inh: inhibitors of human histone lysine methyltransferase G9a. Q96KQ7. G9a H3K9 monomethylation, AlphaScreen, 2 h. Potency, µM (series often up to 102 µM), for the others: top-dose activity, negative = inhibition, usual class: inhibitors. actives 8.8% (n = 350,000). AID 504332; note: % is set by controls: 0 for no effect and ±100 for the full control effect; nearly all actives have a fitted effect of over 75% in size
Target sequence (Q96KQ7 913-1193 limits assumed): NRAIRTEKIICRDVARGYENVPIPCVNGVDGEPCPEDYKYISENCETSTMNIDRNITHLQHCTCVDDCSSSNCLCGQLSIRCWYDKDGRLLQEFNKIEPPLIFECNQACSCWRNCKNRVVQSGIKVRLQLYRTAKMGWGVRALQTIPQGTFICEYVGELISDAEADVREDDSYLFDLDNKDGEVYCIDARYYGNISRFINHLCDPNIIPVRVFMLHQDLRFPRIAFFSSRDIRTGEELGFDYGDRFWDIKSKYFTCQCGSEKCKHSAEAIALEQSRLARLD
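G9a (20 nM) was preincubated 15 min with compound, then reacted 2 h at room temperature with 500 nM biotin-H3K9 peptide and 20 µM SAM. Monomethyl-H3K9 detected by AlphaScreen using anti-H3K9me1 antibody.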
Sfp PPTase inh: Sfp phosphopantetheinyl transferase inhibition; Q9F4F7; Biochemical Sfp PPTase activity, qHTS; Potency, µM, without a hit: largest response in the series, negative = inhibition, actives largely listed as inhibitors; actives 3.5% (n = 310,000); AID 1490;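 note: the enzyme is Sfp with the accession as filed and its product quenches rhodamine fluorescence; 0% = enzyme reaction without inhibitor and -100% = no enzyme wells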
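Fluorescence-quenching assay: 15 nM Sfp-PPTase preincubated 15 min at room temperature with compound, then 5 uM rhodamine-CoA and 12.5 uM BHQ-2-labelled YbbR peptide added. Fluorescence (ex 525/em 598 nm) read at start and after 30 min; difference gives rate.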
BAZ2B inh: BAZ2B (human) inhibition. Q9UIF8. AlphaScreen BAZ2B-H3K14Ac peptide displacement. Potency, µM (series often up to 114 µM), inactives show at the highest dose activity change, negative = inhibition, usual class: inhibitors. actives 4.4% (n = 360,000). AID 504333; note: % is set by controls: 0 for no effect and ±100 for the full control effect; nearly all actives have a fitted effect of over 60% in size
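Compounds, titrated to a top concentration of 110 uM, were incubated 30 min at room temperature with preformed BAZ2B/acetyl-K14 H3 peptide complex (50 nM each). Proximity signal was measured by AlphaScreen after 20 min with beads.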
HP1b binding inh: blocks HP1-beta chromodomain binding to methylated histone tails. AlphaScreen HP1-beta / biotin-H3K9me3 peptide binding. Potency, µM (top dose mostly 114 µM), without a hit: at the highest dose activity change, negative = inhibition, most hits filed as inhibitors. actives 0.56% (n = 390,000). AID 540317; note: nearly all actives have a fitted effect of over 70% in size
Target sequence (P83916 whole entry, looked up): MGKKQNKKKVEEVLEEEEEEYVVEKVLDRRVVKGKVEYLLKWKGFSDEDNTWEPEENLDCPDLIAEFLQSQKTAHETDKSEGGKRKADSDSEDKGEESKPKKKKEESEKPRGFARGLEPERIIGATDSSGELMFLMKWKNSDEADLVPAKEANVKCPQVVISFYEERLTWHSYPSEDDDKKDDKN
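AlphaScreen: HP1-beta (50 nM) preformed 30 min with biotin-H3(1-18)K9me3 peptide (50 nM) in PBS pH 7.4, 0.01% Tween-20. Compound added for 30 min at RT, then streptavidin donor/nickel chelate acceptor beads (10 ug/mL) for 30 min.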
JMJD2A Tudor: blocks the human JMJD2A Tudor domain. Potency, µM (doses to about 114 µM), for inactives: at the top dose activity change, negative = inhibition, actives largely listed as inhibitors. O75164. AlphaScreen JMJD2A-Tudor / H3K4me3 peptide binding. AID 504339. actives 4.4% (n = 390,000); note: % is set by controls: 0 for no effect and ±100 for the full control effect; nearly all actives have a fitted effect of over 50% in size
* hit, by the source's call; [ ] = dose if it differs, or a comment. Most compounds without a hit are left out; they make up all but 12% or so of the library. Calls come from the whole dose curve; as a rule, active = well fitted curve in the direction sought with a large enough effect; inconclusive = small, poorly fitted or top-dose-only effect, or another doubt; inactive = no such curve, though single readings can be large; an effect the other way counts as inactive or inconclusive. Potency is the fitted concentration of half-maximal effect.

What do the screens show for `C=C(C)C(=O)Oc1ccc(N=Nc2ccc(C)cc2)ccc1=O`?
HP1b binding inh: 10µM*; JMJD2A Tudor: 3.5µM*

What do the screens show for `COc1cccc(/C=N/N2CCN(c3ccc(Cl)cc3)CC2)c1OC`?
G9a inh: -1%; Sfp PPTase inh: 4%; BAZ2B inh: inconclusive; HP1b binding inh: 20%; JMJD2A Tudor: inconclusive

What do the screens show for `COc1cccc(/C=N/NC(=O)C[n+]2ccccc2)c1O`?
L3MBTL1 block: 16µM*; G9a inh: -3%[59 µM]; Sfp PPTase inh: 37%; BAZ2B inh: 18µM*; HP1b binding inh: 39%; JMJD2A Tudor: 45µM*

Results for N=c1n(CCN2CCCCC2)c2ccccc2n1CC(O)c1cccc(Br)c1 (configuration not stated) ?
L3MBTL1 block: 0%; G9a inh: 50µM*; Sfp PPTase inh: -5%; BAZ2B inh: -10%; HP1b binding inh: 32%; JMJD2A Tudor: -20%

Results for CCCOc1cccc(-c2nn(-c3ccccc3)cc2/C=C(\C#N)C(=O)NCCCn2ccnc2)c1 ?
L3MBTL1 block: -18%; G9a inh: -9%[59 µM]; Sfp PPTase inh: -20%; BAZ2B inh: inconclusive; HP1b binding inh: inconclusive; JMJD2A Tudor: 45µM*

What do the screens show for `CC(=O)Nc1ccc(-n2c(CCC(=O)O)ccc2-c2ccc(Br)cc2)cc1`?
G9a inh: inconclusive; BAZ2B inh: inconclusive; HP1b binding inh: -17%; JMJD2A Tudor: -25%

What do the screens show for `O=C(COc1cccc(F)c1)N1c2ccccc2Sc2ccccc21`?
L3MBTL1 block: 8%; G9a inh: 7%[59 µM]; Sfp PPTase inh: -9%; BAZ2B inh: -2%; HP1b binding inh: inconclusive; JMJD2A Tudor: 56µM*

How did COc1cc([N+](=O)[O-])cc(/C=N/NC(=O)c2cc(-c3ccccc3)nc3ccccc23)c1O do in these assays?
L3MBTL1 block: -1%; G9a inh: -36%; Sfp PPTase inh: 24%; BAZ2B inh: 50µM*; HP1b binding inh: 30%; JMJD2A Tudor: 79µM*

How did COCC(=O)N1c2nc(-c3ccco3)nn2C2(CCCCC2)[C@@H]2CCCC[C@@H]21 do in these assays?
G9a inh: 1%[59 µM]; BAZ2B inh: inconclusive; HP1b binding inh: 12%; JMJD2A Tudor: -24%

Results for CCCC1=NN2C(=N)/C(=C\c3ccc(SCc4ccco4)o3)C(=O)N=C2S1 ?
G9a inh: 8.9µM*; Sfp PPTase inh: 56µM*; BAZ2B inh: 45µM*; HP1b binding inh: inconclusive; JMJD2A Tudor: 50µM*

How did Cc1ccc(S(=O)(=O)N2[C@@H](c3ccccc3F)C(C(=O)O)=CC[C@H]2c2ccc(Cl)c(Cl)c2)cc1 do in these assays?
L3MBTL1 block: -7%; G9a inh: -28%[2.33 µM]; BAZ2B inh: 71µM*; HP1b binding inh: 27%; JMJD2A Tudor: -19%

Results for Cc1cccc(N2CCN(C(=O)c3sc4nc5n(c(=O)c4c3C)CCC5)CC2C)c1 (configuration not stated) ?
G9a inh: inconclusive; BAZ2B inh: -19%; HP1b binding inh: 30%; JMJD2A Tudor: -10%

How did CCN1CCc2c(sc(NC(=O)Cc3ccccc3)c2C(N)=O)C1 do in these assays?
L3MBTL1 block: 43%; Sfp PPTase inh: 4%; BAZ2B inh: 33%; HP1b binding inh: 7%; JMJD2A Tudor: -10%

How did COc1cccc(-c2sc3ccccc3c2-c2ccc(OCCN3CCCC3)cc2)c1 do in these assays?
L3MBTL1 block: -3%; HP1b binding inh: inconclusive; JMJD2A Tudor: 45µM*

How did CCC1(CC)C(=O)NC(=O)NC1=S do in these assays?
HP1b binding inh: 8%; JMJD2A Tudor: 50µM*

What do the screens show for `CCOC(=O)c1cc(-c2ccccc2)n(CC(=O)Nc2cc(Cl)c(OC)cc2OC)c1C`?
G9a inh: -21%[59 µM]; BAZ2B inh: 4%; HP1b binding inh: 55%; JMJD2A Tudor: -12%

How did COc1cccc(NC(=O)CN2C(=O)NC3(CCCc4ccccc43)C2=O)c1 (configuration not stated) do in these assays?
L3MBTL1 block: 1%; G9a inh: 10µM*; BAZ2B inh: -4%; HP1b binding inh: 39%; JMJD2A Tudor: -1%

Results for COc1ccc2c(c1)c1c(c(=O)n(-c3cc(Cl)ccc3C)c(=O)n1Cc1ccc(F)cc1)n2C ?
G9a inh: -29%[59 µM]; BAZ2B inh: -7%; HP1b binding inh: 26%; JMJD2A Tudor: 7%

How did COc1ccc(C(c2c(C)n(C)n(-c3ccccc3)c2=O)c2c(C)n(C)n(-c3ccccc3)c2=O)cc1O do in these assays?
L3MBTL1 block: 40%; G9a inh: -15%; Sfp PPTase inh: 3%; BAZ2B inh: -7%; HP1b binding inh: 49%; JMJD2A Tudor: -6%

How did CCOc1ccc(N2C(=O)S/C(=C\c3ccc(O)c(OCC)c3)C2=O)cc1 do in these assays?
L3MBTL1 block: 2%; G9a inh: -5%; Sfp PPTase inh: 8%; BAZ2B inh: -27%; HP1b binding inh: 43%; JMJD2A Tudor: -25%

Results for Cc1cc(O)c(C(C)C)cc1N=Cc1cc([N+](=O)[O-])ccc1O ?
L3MBTL1 block: 7%; Sfp PPTase inh: 14µM*; BAZ2B inh: -11%; HP1b binding inh: 15%; JMJD2A Tudor: -21%

Results for O=C(Cn1c(=O)n(Cc2ccco2)c(=O)c2ccc(C(=O)NC3CCCC3)cc21)Nc1ccc(F)cc1 ?
G9a inh: 3%[59 µM]; HP1b binding inh: 6%; JMJD2A Tudor: -18%

Results for CCOc1ccc(CCN2C(=O)C(=O)N([C@H](CCCN(C)Cc3ccccc3)CNCc3ccccc3)C[C@@H]2C(C)C)cc1 ?
G9a inh: -21%[59 µM]; Sfp PPTase inh: -3%; BAZ2B inh: inconclusive

How did COc1ccc(-n2cc(-c3ccc(OC)c(OC)c3)[nH]c2=S)cc1 do in these assays?
G9a inh: 0.89µM*; Sfp PPTase inh: 45µM*; BAZ2B inh: 1%; HP1b binding inh: inconclusive; JMJD2A Tudor: 3.2µM*

How did CN1CCc2c(n(CC(O)CNCc3ccccc3)c3ccccc23)C1=O (configuration not stated) do in these assays?
L3MBTL1 block: -2%; G9a inh: 50µM*; Sfp PPTase inh: -14%; BAZ2B inh: -26%; HP1b binding inh: 35%; JMJD2A Tudor: -10%

Results for COc1ccc(/C=C2\SC(=S)N(CCCC(=O)NNC(=O)c3ccccc3O)C2=O)cc1 ?
L3MBTL1 block: -2%; G9a inh: 2%; Sfp PPTase inh: -21%; BAZ2B inh: 50µM*; HP1b binding inh: inconclusive; JMJD2A Tudor: -13%[11.4 µM]

Compound activity as filed in PubChem.
